One may read the inhibition as the drop in the measured response relative to a control, in per cent.

Chain of Solute carrier family 2, facilitated glucose transporter member 1 (Homo sapiens) (P11166 whole entry): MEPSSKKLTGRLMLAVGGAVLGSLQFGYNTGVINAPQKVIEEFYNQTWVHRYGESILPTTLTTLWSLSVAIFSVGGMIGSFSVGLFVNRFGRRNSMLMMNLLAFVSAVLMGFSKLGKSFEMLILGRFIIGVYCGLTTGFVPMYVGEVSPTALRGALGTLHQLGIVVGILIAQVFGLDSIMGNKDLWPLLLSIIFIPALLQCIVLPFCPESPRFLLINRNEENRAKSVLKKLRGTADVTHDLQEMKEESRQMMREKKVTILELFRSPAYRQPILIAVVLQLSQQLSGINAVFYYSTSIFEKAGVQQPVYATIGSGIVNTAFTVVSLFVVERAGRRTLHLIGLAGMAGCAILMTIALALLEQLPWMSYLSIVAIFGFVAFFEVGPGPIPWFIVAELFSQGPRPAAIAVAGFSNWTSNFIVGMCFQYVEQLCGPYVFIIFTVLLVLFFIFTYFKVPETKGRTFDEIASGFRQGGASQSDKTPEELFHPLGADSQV

One assay has as its target Solute carrier family 2, facilitated glucose transporter member 1 (Homo sapiens) (UniProt P11166). In words: ST_JUDE_LEISH: Cytotoxicity at 2uM final concentration against transgenic Leishmania Mexicana promastigotes LmGLUT1 that are glucose transport deficient and complemented with the human glucose transporter GLUT1. Activity is measured by DNA content using SYBR green in vitro. The class given is functional.
Turning to `Cc1nc2nc(N)nc(N)c2c(C)c1Cc1cccc(C(F)(F)F)c1`, the inhibition is -1.41%.
Still for that read-out and setting: with `O=C(Nc1ccc(Cl)c(Cl)c1)N1CCc2ccc(OCCCN3CCCCC3)cc2CC1` the figure was 17.5%; with `c1ccc2c(c1)cc(CNCCCN1CCN(CCCNCc3cc4ccccc4c4ccccc34)CC1)c1ccccc12`, -0.37%; with `CNCCNCc1ccc(-c2ccc(-c3nc4cc(F)ccc4[nH]3)cc2)cc1`, 0.55%.
The same measure, in the same setting: with `Cc1cc(O)c(-c2ccc(OCc3ccc(Cl)cc3)cc2)c(C)n1` the figure was 0.84%.
As to `Cc1ccc(CNC(=N)NC(=O)c2nc(Cl)c(NCc3ccc(Cl)cc3)nc2N)c(C)c1`, the inhibition is -0.6%.
For the compound `COc1cc(-c2[nH]c(-c3ccc(OCCN(C)C)cc3)cc2-c2ccncc2)ccc1Cl`, the inhibition is 1.46%.
Still for that read-out and setting: under `O=C(c1cncc(-c2ccccc2)c1)N(Cc1cncn1Cc1ccccc1F)CC1CC1` stands 0.88%; under `O=C(NNC(=O)c1ccc(CN2CCC(c3nc4ccccc4[nH]3)CC2)cc1)Nc1ccc(Oc2ccccc2)cc1`, 2.4%; under `CCCC(CNCc1cccc(C)c1)CNc1cc(=O)c2ccccc2[nH]1` (stereo not given), 10.9%.
For `COc1cc(N(C)Cc2cnc3nc(N)nc(N)c3n2)cc(OC)c1OC`, the inhibition amounted to 4.09%.
On the same count and under the same terms, with `COc1ccc(CN(C)CCCc2ccc(NC(=O)Cc3ccc4nc(-c5ccccc5)ccc4c3)cc2)cc1OC` the figure was 19.3%.
The same measure, in the same setting: with `O=S(=O)(c1cccc(Cl)c1F)N(CCC(O)(C(F)(F)F)C(F)(F)F)Cc1cccc(O)c1` the figure was 5.8%; with `CCCCCCOc1ccc(N2C(N)=NC(N)=NC2(C)C)cc1`, 1.45%; with `CCCOc1cc(NC(=O)Nc2ccnc3ccccc23)cc(OCCC)c1`, -2.56%.
As to `Cc1cc(CN2CC[C@H](NC(=O)c3ccc(Cl)c(Cl)c3)C2)ccc1OC1CCN(C)C1` (stereo not given in full), the inhibition is -0.24%.
`Fc1ccc(CNc2nc(-c3ccc(F)c(C(F)(F)F)c3)n(-c3cccc(C(F)(F)F)c3)n2)cc1`: the inhibition amounted to 4.39%.
Consider `CN1CCN(CC(=O)Nc2cccc(-c3cccc(-c4nc5cc(F)ccc5[nH]4)c3)c2)CC1`, for which the inhibition is 0.82%.
The same measure, in the same setting: with `C=C(C)COc1ccc(-c2n[nH]c(C(F)(F)F)c2-c2ccccc2OC)c(O)c1` the figure was 8.67%; with `COc1cccc(C=NNc2cc(C)nc3c(OC)cccc23)c1`, 3.12%; with `CC1=C(C(=O)Nc2cc3cn[nH]c3cc2F)C(c2cccc(O)c2F)CC(=O)N1` (stereo not given), -2.25%.
Regarding `CCOc1cc(N)c2nc3ccc([N+](=O)[O-])cc3cc2c1`, the inhibition amounted to 16.1%.
Consider `COc1ccc(-c2cccc(NC(=O)c3ccc(C#N)cc3)c2)cc1CN1CCCN(C)CC1`, for which the inhibition was 3.34%.
The same measure, in the same setting: with `O=c1cc(NCCCNCc2ccc(Cl)c(Cl)c2)[nH]c2ccc(Cl)cc12` the figure was 0.59%; with `O=C(Nc1cc(Cl)ccc1O)c1ccc(Oc2ccc(C(=O)Nc3cc(Cl)ccc3O)cc2)cc1`, -1.36%.
The same measure, in the same setting: under `COc1cc(Cc2cnc(N)nc2N)ccc1OCc1ccc(F)c(F)c1` stands 3.03%.
As for `COc1ccc(OC)c2c1CC1NCC2c2c(OC)ccc(OC)c21` (stereo not given), the inhibition stood at 2.86%.
In the case of `O=C(NCCN1CCCC1)c1cc(-c2ccc(Cl)c(O)c2)c(-c2ccncc2)o1`, the inhibition came to 2.96%.
Same read-out and setting: with `Cc1cccc2nc(-c3ccc(-c4ccc(CN5CCN(CCC#N)CC5)cc4)cc3)[nH]c12` the figure was 15.7%.
On the same count and under the same terms, with `CCOc1c(Br)cc(C)cc1CNCCCNc1nc2ccccc2[nH]1` the figure was 1.35%; with `O=C(Nc1ccc(Cl)c(Cl)c1)N[C@H]1CCN(CCCCCNC(=O)C2CC2c2ccc(Cl)c(Cl)c2)C1` (stereo not given in full), 12.3%.
As to `Fc1ccc(C=NN=c2cc[nH]c3ccc(C(F)(F)F)cc23)cc1`, the inhibition came to 6.39%.
Still for that read-out and setting: under `O=C(NC(Cc1ccccc1)C(=O)O)c1cc(=O)c2ccccc2o1` (stereo not given) stands 0.32%; under `CC(=O)Nc1cccc(Nc2c3ccccc3nc3ccccc23)c1`, 1.69%; under `Cc1cc(N2CCN(CC3CCN(C)CC3)CC2)nc(Nc2ccc(Cl)cc2)n1`, 0.56%.
Same read-out and setting: under `CC(C)c1ccc(CN2CCCCC(NC(=O)c3cc(-c4ccccc4Cl)cs3)C2)cc1` (stereo not given) stands -0.41%.
On the same count and under the same terms, under `Cc1cc(Nc2cccc(C(F)(F)F)c2)nc2ccc(NC(=O)c3ccc(=O)[nH]c3)cc12` stands -0.79%; under `O=[N+]([O-])c1cccc(C=NNc2nc(=Nc3ccccc3)[nH]c(=Nc3ccccc3)[nH]2)c1`, 4.34%; under `CC(=O)Nc1ccc(NC(=O)c2cc(-c3cc(Cl)ccc3O)n[nH]2)cc1`, -0.41%.
As to `COc1ccc(C=Cc2ccc(-c3c(C)[nH]c(C)c(Cl)c3=O)cc2)cc1OC`, the inhibition was -0.83%.

Another assay deals with Hexose transporter 1 (Plasmodium falciparum) (UniProt O97467). In words: ST_JUDE_LEISH: Cytotoxicity at 2uM final concentration against transgenic Leishmania Mexicana promastigotes LmPfHT that are glucose transport deficient and complemented with the Plasmodium falciparum hexose transporter. Activity is measured by DNA content using SYBR green in vitro. The class given is functional.
As for `Cc1nc2nc(N)nc(N)c2c(C)c1Cc1cccc(C(F)(F)F)c1`, the inhibition is -2.48%.
As for `O=C(Nc1ccc(Cl)c(Cl)c1)N1CCc2ccc(OCCCN3CCCCC3)cc2CC1`, the inhibition was 16.2%.
Still for that read-out and setting: under `c1ccc2c(c1)cc(CNCCCN1CCN(CCCNCc3cc4ccccc4c4ccccc34)CC1)c1ccccc12` stands 0.84%; under `CNCCNCc1ccc(-c2ccc(-c3nc4cc(F)ccc4[nH]3)cc2)cc1`, 0.64%.
As for `Cc1cc(O)c(-c2ccc(OCc3ccc(Cl)cc3)cc2)c(C)n1`, the inhibition turned out to be 0.22%.
`Cc1ccc(CNC(=N)NC(=O)c2nc(Cl)c(NCc3ccc(Cl)cc3)nc2N)c(C)c1`: the inhibition came to 0.67%.
Still for that read-out and setting: under `COc1cc(-c2[nH]c(-c3ccc(OCCN(C)C)cc3)cc2-c2ccncc2)ccc1Cl` stands 1.55%; under `O=C(c1cncc(-c2ccccc2)c1)N(Cc1cncn1Cc1ccccc1F)CC1CC1`, 0.96%.
Still for that read-out and setting: with `O=C(NNC(=O)c1ccc(CN2CCC(c3nc4ccccc4[nH]3)CC2)cc1)Nc1ccc(Oc2ccccc2)cc1` the figure was 2.34%; with `CCCC(CNCc1cccc(C)c1)CNc1cc(=O)c2ccccc2[nH]1` (stereo not given), 11.9%; with `COc1cc(N(C)Cc2cnc3nc(N)nc(N)c3n2)cc(OC)c1OC`, 3.84%.
Turning to `COc1ccc(CN(C)CCCc2ccc(NC(=O)Cc3ccc4nc(-c5ccccc5)ccc4c3)cc2)cc1OC`, the inhibition is 11.1%.
As for `O=S(=O)(c1cccc(Cl)c1F)N(CCC(O)(C(F)(F)F)C(F)(F)F)Cc1cccc(O)c1`, the inhibition was -1.78%.
For `CCCCCCOc1ccc(N2C(N)=NC(N)=NC2(C)C)cc1`, the inhibition stood at 1.46%.
Same read-out and setting: under `CCCOc1cc(NC(=O)Nc2ccnc3ccccc23)cc(OCCC)c1` stands 3%; under `Cc1cc(CN2CC[C@H](NC(=O)c3ccc(Cl)c(Cl)c3)C2)ccc1OC1CCN(C)C1` (stereo not given in full), 0.72%.
In the case of `Fc1ccc(CNc2nc(-c3ccc(F)c(C(F)(F)F)c3)n(-c3cccc(C(F)(F)F)c3)n2)cc1`, the inhibition turned out to be 5.8%.
On the same count and under the same terms, under `CN1CCN(CC(=O)Nc2cccc(-c3cccc(-c4nc5cc(F)ccc5[nH]4)c3)c2)CC1` stands 1.22%; under `C=C(C)COc1ccc(-c2n[nH]c(C(F)(F)F)c2-c2ccccc2OC)c(O)c1`, 6.88%.
Turning to `COc1cccc(C=NNc2cc(C)nc3c(OC)cccc23)c1`, the inhibition amounted to 1.32%.
Same read-out and setting: with `CC1=C(C(=O)Nc2cc3cn[nH]c3cc2F)C(c2cccc(O)c2F)CC(=O)N1` (stereo not given) the figure was -3.23%.
With `CCOc1cc(N)c2nc3ccc([N+](=O)[O-])cc3cc2c1`, the inhibition was 20.1%.
On the same count and under the same terms, with `COc1ccc(-c2cccc(NC(=O)c3ccc(C#N)cc3)c2)cc1CN1CCCN(C)CC1` the figure was 2.59%; with `O=c1cc(NCCCNCc2ccc(Cl)c(Cl)c2)[nH]c2ccc(Cl)cc12`, 0.59%; with `O=C(Nc1cc(Cl)ccc1O)c1ccc(Oc2ccc(C(=O)Nc3cc(Cl)ccc3O)cc2)cc1`, -1.96%.
Same read-out and setting: with `COc1cc(Cc2cnc(N)nc2N)ccc1OCc1ccc(F)c(F)c1` the figure was 5.38%; with `COc1ccc(OC)c2c1CC1NCC2c2c(OC)ccc(OC)c21` (stereo not given), 2.69%; with `O=C(NCCN1CCCC1)c1cc(-c2ccc(Cl)c(O)c2)c(-c2ccncc2)o1`, 4.79%.
Still for that read-out and setting: under `Cc1cccc2nc(-c3ccc(-c4ccc(CN5CCN(CCC#N)CC5)cc4)cc3)[nH]c12` stands 14.1%; under `CCOc1c(Br)cc(C)cc1CNCCCNc1nc2ccccc2[nH]1`, -0.49%.
For `O=C(Nc1ccc(Cl)c(Cl)c1)N[C@H]1CCN(CCCCCNC(=O)C2CC2c2ccc(Cl)c(Cl)c2)C1` (stereo not given in full), the inhibition is 8.71%.
Take `Fc1ccc(C=NN=c2cc[nH]c3ccc(C(F)(F)F)cc23)cc1`: the inhibition is 6.15%.
The same measure, in the same setting: with `O=C(NC(Cc1ccccc1)C(=O)O)c1cc(=O)c2ccccc2o1` (stereo not given) the figure was 1.17%.
With `CC(=O)Nc1cccc(Nc2c3ccccc3nc3ccccc23)c1`, the inhibition worked out at 3.82%.
On the same count and under the same terms, with `Cc1cc(N2CCN(CC3CCN(C)CC3)CC2)nc(Nc2ccc(Cl)cc2)n1` the figure was 0.64%.
Same read-out and setting: under `CC(C)c1ccc(CN2CCCCC(NC(=O)c3cc(-c4ccccc4Cl)cs3)C2)cc1` (stereo not given) stands -1.98%; under `Cc1cc(Nc2cccc(C(F)(F)F)c2)nc2ccc(NC(=O)c3ccc(=O)[nH]c3)cc12`, -0.69%.
Turning to `O=[N+]([O-])c1cccc(C=NNc2nc(=Nc3ccccc3)[nH]c(=Nc3ccccc3)[nH]2)c1`, the inhibition was found to be 7.8%.
In the case of `CC(=O)Nc1ccc(NC(=O)c2cc(-c3cc(Cl)ccc3O)n[nH]2)cc1`, the inhibition was -0.51%.
Take `COc1ccc(C=Cc2ccc(-c3c(C)[nH]c(C)c(Cl)c3=O)cc2)cc1OC`: the inhibition is -2.94%.
